Reference: PubChem BioAssay AID1159580 (chemical genetic matrix, 2015)
The whole screen tested about 5,500 compounds, of which about 2,000 (36%) were called active. Another 18% or so got no clear call; they are omitted. No stated cut-off is given here; in the data, active means normalized growth mostly below about 0.91 (no sharp cut-off); inconclusive means no clear call, values can overlap the other calls; inactive means mostly above about 0.92. This is one part of the list.

Test: chemical genetic growth profiling, strain panel (AID 1159580);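 further: tested at 20 µM; growth read once vehicle control cultures reached saturation at 30 °C; 1 = growth at the plate median or of vehicle wells; lower values mean less growth of the strain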
Conditions: growth OD
[1] = S. cerevisiae deletion strains, locus YDL101C, strain DUN1, active compounds read low
[2] = S. cerevisiae deletion strains, locus YHR030C, strain SLT2, active compounds read low

Measured: normalized growth

CC(C)(C)c1cc(C(C)(C)C)n(-c2ccc(N=Cc3cc(Br)cc(Br)c3O)cc2)n1
active: S. cerevisiae deletion strains, locus YAL013W, strain DEP1, active compounds read low 0.157 | S. cerevisiae deletion strains, locus YBR229C, strain ROT2, active compounds read low 0.204 | S. cerevisiae deletion strains, locus YCL061C, strain MRC1, active compounds read low 0.194 | [1] 0.193 | S. cerevisiae deletion strains, locus YDR150W, strain NUM1, active compounds read low 0.355 | S. cerevisiae deletion strains, locus YEL061C, strain CIN8, active compounds read low 0.152 | S. cerevisiae deletion strains, locus YGR078C, strain PAC10, active compounds read low 0.0895 | [2] 0.103 | S. cerevisiae deletion strains, locus YHR087W, strain rtc3, active compounds read low 0.101 | S. cerevisiae deletion strains, locus YJR043C, strain POL32, active compounds read low 0.357 | S. cerevisiae deletion strains, locus YJR075W, strain HOC1, active compounds read low 0.119 | S. cerevisiae deletion strains, locus YKL190W, strain CNB1, active compounds read low 0.187 | S. cerevisiae deletion strains, locus YLR039C, strain RIC1, active compounds read low 0.074 | S. cerevisiae deletion strains, locus YLR058C, strain SHM2 (second series), active compounds read low 0.318 | S. cerevisiae deletion strains, locus YLR085C, strain ARP6, active compounds read low 0.12 | S. cerevisiae deletion strains, locus YLR262C, strain YPT6, active compounds read low 0.0868 | S. cerevisiae deletion strains, locus YML094W, strain GIM5, active compounds read low 0.209 | S. cerevisiae deletion strains, locus YMR219W, strain ESC1, active compounds read low 0.219 | S. cerevisiae deletion strains, locus YMR263W, strain SAP30, active compounds read low 0.163 | S. cerevisiae deletion strains, locus YNL153C, strain GIM3, active compounds read low 0.267 | S. cerevisiae deletion strains, locus YNL298W, strain CLA4 (second series), active compounds read low 0.174 | S. cerevisiae deletion strains, locus YNL322C, strain KRE1, active compounds read low 0.679 | S. cerevisiae deletion strains, locus YNR030W, strain Alg12, active compounds read low 0.468 | S. cerevisiae deletion strains, locus YPL055C, strain LGE1, active compounds read low 0.172 | S. cerevisiae deletion strains, locus YPL241C, strain CIN2, active compounds read low 0.64 | S. cerevisiae deletion strains, locus YPR135W, strain CTF4, active compounds read low 0.276 | S. cerevisiae strains, strain wild type, active compounds read low 0.141

CN(C)c1nc(=S)ss1
active: S. cerevisiae deletion strains, locus YAR019C, strain CDC15, active compounds read low 0.83 | S. cerevisiae deletion strains, locus YBR135W, strain CKS1, active compounds read low 0.865 | S. cerevisiae deletion strains, locus YBR136W, strain MEC1, active compounds read low 0.883 | S. cerevisiae deletion strains, locus YBR160W, strain CDC28, active compounds read low 0.882 | S. cerevisiae deletion strains, locus YDL017W, strain CDC7, active compounds read low 0.896 | S. cerevisiae deletion strains, locus YDL028C, strain MPS1, active compounds read low 0.839 | S. cerevisiae deletion strains, locus YDL108W, strain KIN28, active compounds read low 0.878 | S. cerevisiae deletion strains, locus YDL132W, strain cdc53, active compounds read low 0.687 | S. cerevisiae deletion strains, locus YDL214C, strain PRR2, active compounds read low 0.332 | S. cerevisiae deletion strains, locus YDR052C, strain DBF4, active compounds read low 0.886 | S. cerevisiae deletion strains, locus YDR054C, strain cdc34, active compounds read low 0.569 | S. cerevisiae deletion strains, locus YDR226W, strain ADK1, active compounds read low 0.865 | S. cerevisiae deletion strains, locus YDR477W, strain SNF1, active compounds read low 0.319 | S. cerevisiae deletion strains, locus YER123W, strain YCK3, active compounds read low 0.186 | S. cerevisiae deletion strains, locus YER133W, strain GLC7, active compounds read low 0.211 | S. cerevisiae deletion strains, locus YFL009W, strain cdc4, active compounds read low 0.732 | S. cerevisiae deletion strains, locus YFL029C, strain CAK1, active compounds read low 0.747 | S. cerevisiae deletion strains, locus YFR019W, strain FAB1, active compounds read low 0.221 | S. cerevisiae deletion strains, locus YGR040W, strain KSS1, active compounds read low 0.47 | S. cerevisiae deletion strains, locus YGR052W, strain FMP48, active compounds read low 0.349 | S. cerevisiae deletion strains, locus YGR092W, strain DBF2, active compounds read low 0.111 | [2] 0.576 | S. cerevisiae deletion strains, locus YHR079C, strain IRE1, active compounds read low 0.204 | S. cerevisiae deletion strains, locus YHR082C, strain KSP1, active compounds read low 0.464 | S. cerevisiae deletion strains, locus YHR205W, strain SCH9, active compounds read low 0.493 | S. cerevisiae deletion strains, locus YIL147C, strain SLN1, active compounds read low 0.825 | S. cerevisiae deletion strains, locus YJL095W, strain BCK1, active compounds read low 0.327 | S. cerevisiae deletion strains, locus YJL157C, strain FAR1, active compounds read low 0.199 | S. cerevisiae deletion strains, locus YJR016C, strain ILV3, active compounds read low 0.715 | S. cerevisiae deletion strains, locus YJR066W, strain TOR1 (second series), active compounds read low 0.262 | S. cerevisiae deletion strains, locus YJR066W, strain TOR1, active compounds read low 0.324 | S. cerevisiae deletion strains, locus YKL048C, strain ELM1, active compounds read low 0.228 | S. cerevisiae deletion strains, locus YKL067W, strain YNK1, active compounds read low 0.197 | S. cerevisiae deletion strains, locus YKL101W, strain HSL1, active compounds read low 0.205 | S. cerevisiae deletion strains, locus YKL193C, strain SDS22, active compounds read low 0.84 | S. cerevisiae deletion strains, locus YKL203C, strain TOR2, active compounds read low 0.342 | S. cerevisiae deletion strains, locus YLR113W, strain HOG1, active compounds read low 0.351 | S. cerevisiae deletion strains, locus YLR133W, strain CKI1, active compounds read low 0.232 | S. cerevisiae deletion strains, locus YLR403W, strain SFP1, active compounds read low 0.116 | S. cerevisiae deletion strains, locus YML070W, strain DAK1, active compounds read low 0.199 | S. cerevisiae deletion strains, locus YMR001C, strain CDC5, active compounds read low 0.87 | S. cerevisiae deletion strains, locus YMR205C, strain PFK2 (second series), active compounds read low 0.229 | S. cerevisiae deletion strains, locus YMR277W, strain FCP1, active compounds read low 0.827 | S. cerevisiae deletion strains, locus YNL006W, strain LST8, active compounds read low 0.501 | S. cerevisiae deletion strains, locus YNL020C, strain ARK1, active compounds read low 0.189 | S. cerevisiae deletion strains, locus YNL161W, strain CBK1, active compounds read low 0.869 | S. cerevisiae deletion strains, locus YNL183C, strain NPR1, active compounds read low 0.341 | S. cerevisiae deletion strains, locus YNL207W, strain RIO2, active compounds read low 0.865 | S. cerevisiae deletion strains, locus YNL222W, strain SSU72, active compounds read low 0.861 | S. cerevisiae deletion strains, locus YNL307C, strain MCK1 (second series), active compounds read low 0.162 | S. cerevisiae deletion strains, locus YOL078W, strain AVO1, active compounds read low 0.807 | S. cerevisiae deletion strains, locus YOL136C, strain PFK27, active compounds read low 0.165 | S. cerevisiae deletion strains, locus YOR061W, strain CKA2, active compounds read low 0.217 | S. cerevisiae deletion strains, locus YOR119C, strain RIO1, active compounds read low 0.325 | S. cerevisiae deletion strains, locus YOR231W, strain MKK1, active compounds read low 0.211 | S. cerevisiae deletion strains, locus YOR329C, strain SCD5, active compounds read low 0.88 | S. cerevisiae deletion strains, locus YPL031C, strain PHO85, active compounds read low 0.21 | S. cerevisiae deletion strains, locus YPL153C, strain RAD53, active compounds read low 0.16 | S. cerevisiae deletion strains, locus YPL204W, strain HRR25, active compounds read low 0.202 | S. cerevisiae deletion strains, locus YPL209C, strain IPL1, active compounds read low 0.872 | S. cerevisiae deletion strains, locus YPL256C, strain CLN2, active compounds read low 0.393 | S. cerevisiae deletion strains, locus YPR025C, strain CCL1, active compounds read low 0.881 | S. cerevisiae deletion strains, strain TSCII, active compounds read low 0.706
inactive: S. cerevisiae deletion strains, locus YBL105C, strain PKC1, active compounds read low 0.91 | [1] 0.937 | S. cerevisiae deletion strains, locus YFR003C, strain YPI1, active compounds read low 0.905 | S. cerevisiae deletion strains, locus YFR028C, strain CDC14, active compounds read low 0.894 | S. cerevisiae deletion strains, locus YJL128C, strain PBS2, active compounds read low 0.876 | S. cerevisiae deletion strains, locus YPR106W, strain ISR1, active compounds read low 0.934 | S. cerevisiae deletion strains, locus YPR111W, strain DBF20, active compounds read low 0.913 | S. cerevisiae deletion strains, strain NNK1, active compounds read low 0.921
